KCNQ2 pot – enhances the rat KCNQ2 potassium channel | O88943 | CHO-K1 KCNQ2, FluxOR thallium flux fluorescence; active compounds read high | B-score at 10 µM | 0.54% of 310,000 active | AID 2239;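 active = fluorescence ratio B-score at least 3 SD of library B-scores, with initial fluorescence B-score within 3 of them, cut at about 5.3 in these data; same plate scores as AID 2156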;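 note: B-score of peak minus minimum over baseline fluorescence ratio after K+ and Tl+ stimulus; positive B-score means potentiation of KCNQ2 with more thallium influx and brighter signal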
KCNQ2 inh – inhibitors of rat KCNQ2 potassium channel; O88943; CHO-K1 KCNQ2, FluxOR thallium flux, 20 min; active compounds read low; B-score at 10 µM; 1.1% of 310,000 active;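 active = fluorescence ratio B-score at most minus 3 library SDs, with starting brightness B-score within 2 library SDs, cut at about -5.5 in these data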
KCNQ2 inh conf – confirmation of rat KCNQ2 potassium channel inhibitors; 57% of 1,000 active; AID 493025; shares compounds with KCNQ2 inh; activity change, negative = inhibition, % at 10 µM; KCNQ2-expressing cells, thallium flux, inhibition; active compounds read low;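 note: 0% = vehicle wells and values are ratio percent relative to vehicle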
KCNQ1 spec – KCNQ2 inhibitor that also affects human KCNQ1 channel | activity change, negative = inhibition, % at 10 µM | 15% of 1,000 active | KCNQ1-expressing cells, FluxOR thallium flux fluorescence; active compounds read low | shares compounds with KCNQ2 inh | AID 493026;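 active = activity change at least 3 SD of negative controls below their mean in both duplicate wells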;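 note: CHO cells stably transfected with KCNQ1 and depolarized by potassium stimulus; peak minus minimum fluorescence over baseline after thallium addition; 0% = vehicle negative control and -100% = blank without thallium stimulus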
Target sequence (P51787 whole entry, looked up): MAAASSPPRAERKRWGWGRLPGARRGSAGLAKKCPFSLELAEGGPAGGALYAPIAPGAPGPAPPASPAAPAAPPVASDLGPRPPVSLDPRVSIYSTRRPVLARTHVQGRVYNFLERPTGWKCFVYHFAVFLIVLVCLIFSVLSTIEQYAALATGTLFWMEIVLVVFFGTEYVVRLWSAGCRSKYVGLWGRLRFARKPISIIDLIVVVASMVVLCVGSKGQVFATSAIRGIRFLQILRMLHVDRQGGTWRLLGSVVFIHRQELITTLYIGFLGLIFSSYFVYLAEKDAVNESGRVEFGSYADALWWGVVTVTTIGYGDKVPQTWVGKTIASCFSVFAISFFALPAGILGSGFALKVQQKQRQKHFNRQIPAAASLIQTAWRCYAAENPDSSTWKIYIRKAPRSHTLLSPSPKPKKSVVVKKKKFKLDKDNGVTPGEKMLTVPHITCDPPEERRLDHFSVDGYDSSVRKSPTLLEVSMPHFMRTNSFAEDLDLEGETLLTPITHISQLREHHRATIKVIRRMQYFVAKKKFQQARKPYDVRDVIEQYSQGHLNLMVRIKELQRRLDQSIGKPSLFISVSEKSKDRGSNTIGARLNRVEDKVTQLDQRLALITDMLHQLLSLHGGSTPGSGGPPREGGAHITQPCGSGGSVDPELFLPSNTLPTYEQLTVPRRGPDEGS
CHO parental ctr – activity in parental CHO cells lacking KCNQ2; activity change, % at 10 µM; thallium flux counter-screen; active compounds read low; shares compounds with KCNQ2 inh; 14% of 1,000 active; AID 493029;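 note: 0% = vehicle negative controls with stimulus buffer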
KCNQ2 patch conf – confirmation of rat KCNQ2 potassium channel inhibitors. shares compounds with KCNQ2 inh. KCNQ2-expressing cells, automated patch clamp current. calls only at 10 µM. 49% of 550 active. AID 588531
* hit, by the source's call; i = inactive; x = no result shown; + = active, no number. This is a sample that favours compounds with a hit; in the whole collection about 1.6% have one here. Unless noted, the rule behind the calls is not given here.

SMILES	KCNQ2 pot	KCNQ2 inh	KCNQ2 inh conf	KCNQ1 spec	CHO parental ctr	others
COc1ccccc1-n1c(=O)c2c3c(sc2n2c(=S)[nH]nc12)CCC3	x	i	x	x	x
O=C1c2oc3ccccc3c(=O)c2C(c2ccc(O)cc2)N1c1nccs1 (stereo not given)	0.12	i	x	x	x
COc1cccc(C(=O)N2CCN(Cc3ccccc3Br)CC2)c1	x	i	x	x	x
CCc1cc2c(SCC(=O)N(C)C3CCS(=O)(=O)C3)ncnc2s1 (stereo not given)	0.09	i	x	x	x
O=C(CC1C(=O)NCCN1Cc1cccc(F)c1F)NCCCC1CCCC1 (stereo not given)	x	i	x	x	x
Cc1cc(Cl)c(S(=O)(=O)NC(C(=O)O)C(C)C)cc1OCC(=O)NC1CCCCC1 (stereo not given)	x	i	x	x	x
Cc1ccc(OCC(=O)N2CCc3ccccc3C2)c(C)c1	-7.8	-7.8*	-30%*	i	i	KCNQ2 patch conf=+
Cc1cc(Cl)ccc1NC(=S)N1CCN(Cc2ccc3c(c2)OCO3)CC1	x	i	x	x	x
COC(=O)c1ccc(Oc2nc(NC(C)C)nc(NC(C)C)n2)cc1	x	i	x	x	x
CN(C)CCNc1ncnc2c1sc1nc(-c3ccccc3)c3c(c12)CCCC3	-7.8	-7.8*	x	x	x
CCCCc1ccc(NC(=O)CC(C)=O)cc1	1	i	x	x	x
O=C(NCCc1ccccc1)c1ccc(CS(=O)Cc2ccc(Cl)cc2)o1 (stereo not given)	x	i	x	x	x
Cc1cc(C(=O)Nc2ccc3ccccc3c2)oc1C	x	i	x	x	x
COc1cccc(CN2CCC(C(=O)N3CCN(c4ccccc4F)CC3)CC2)c1OC	2.2	i	x	x	x
Cc1ccc(S(=O)(=O)N(CC(=O)NCCC2=CCCCC2)Cc2ccccc2F)cc1	-7	-7*	i	i	i
Cc1cc(C)n(-c2nc3ccccc3nc2N2CCN(C(=O)c3ccc(Cl)cc3)CC2)n1	-8.4	-8.4*	-32%*	-30%*	-24%*	KCNQ2 patch conf=+
CCOC(=O)C1(CC2CC2)CCN(Cc2ccc(C(=O)OC)cc2)CC1	x	i	x	x	x
Cc1cc(C)c2ccc(NN)nc2c1O	x	i	x	x	x
Cc1onc(-c2c(Cl)cccc2Cl)c1C(=O)N1CCOCC1	0.75	i	x	x	x
COc1ccc(S(=O)(=O)N2CCCCCC2)cc1C(=O)N(C)Cc1ccc(Cl)cc1Cl	-8.5	-8.5*	i	i	i
CCOc1ccc(S(=O)(=O)NC(Cc2cnc[nH]2)C(=O)O)cc1 (stereo not given)	x	i	x	x	x
CCOc1ccccc1NC(=O)CSc1nnc(CNC(=O)c2cc(OC)c(OC)c(OC)c2)o1	0.01	i	x	x	x
CCc1ccccc1NC(=O)CCc1nc(-c2cccs2)no1	x	i	x	x	x
CN(C)CCN(C(=O)c1ccc2c(c1)OCCO2)c1nc2ccc(Cl)cc2s1	0.29	i	x	x	x
COc1ccc(Cl)cc1NC(=O)C(C)N(C)Cc1ccc(C(F)(F)F)cc1 (stereo not given)	-6.8	-6.8*	-45%*	-52%*	-39%*	KCNQ2 patch conf=i
SMILES	KCNQ2 pot	KCNQ2 inh	KCNQ2 inh conf	KCNQ1 spec	CHO parental ctr	others
Cn1c(NCc2cccc(Br)c2)nc2ccccc21	-9	-9*	-34%*	-28%*	-22%*	KCNQ2 patch conf=+
CC(C)c1ccc(S(=O)(=O)N2CCN(C(=O)C3CCN(C(=O)c4ccc(F)cc4)CC3)CC2)cc1	0.14	i	x	x	x
COc1ccc(CCNC(=O)Cn2nnc(C(=O)Nc3cc(C)ccc3C)c2N)cc1OC	0.28	i	x	x	x
O=C(COc1ccc(F)cc1Cl)Nc1ccccc1C(=O)N1CCCCC1	-8.6	-8.6*	-22%*	i	i	KCNQ2 patch conf=+
O=C(COc1cccc(Br)c1)NN=C1c2ccccc2-c2ccccc21	x	i	x	x	x
O=S(=O)(c1ccc(S(=O)(=O)N2CCC(O)CC2)cc1)N1CCCC1	0.67	i	x	x	x
O=[N+]([O-])c1ccccc1Oc1ccc(Cl)c2cccnc12	0.23	i	x	x	x
CSc1ccccc1NC(=O)CSc1nnc(CNC(=O)c2ccccc2F)n1C	0.01	i	x	x	x
O=C(Nc1ccc(Br)cn1)c1cccc2c1-c1ccccc1C2=O	0.1	i	x	x	x
COc1cc(CNc2ccc(C(=O)O)cc2)cc(Br)c1OCC(=O)NC(C)(C)C	x	i	x	x	x
O=[N+]([O-])c1cc(Br)c(O)c(/C=N/Nc2nnnn2-c2cccc3ccccc23)c1	x	i	x	x	x
COc1ccc(-c2nc(CSCC(=O)NC3CCCc4ccccc43)c(C)o2)cc1 (stereo not given)	-7.3	-7.3*	-29%*	i	i	KCNQ2 patch conf=+
CCOC(=O)N1CCN(CCC(=O)Nc2cccc(Cl)c2C)CC1	0.2	i	x	x	x
CC(C)(C)C(=O)OCc1nc(-c2ccc(C(F)(F)F)cc2)cs1	-5.6	-5.6*	x	x	x
Cc1ccc(N=C2CCCN2Cc2ccccc2)c(C#N)c1	-9	-9*	-47%*	-43%*	-34%*	KCNQ2 patch conf=+
CC(C)c1ccc(/C=N/NC(=O)c2c(Cl)cnn2C)cc1	0.39	i	x	x	x
COc1ccccc1-n1c(SCc2cc(=O)oc3cc(O)ccc23)nc2ccccc2c1=O	x	i	x	x	x
Cc1ccc2c(c1)C1CN(C)CCC1N2C(=O)COc1ccc(N(C)C(=O)C(C)(C)C)cc1 (stereo not given)	x	i	x	x	x
OC(CNCc1ccc(Cl)cc1)(c1ccccc1)c1ccc(F)cc1 (stereo not given)	-7.2	-7.2*	-33%*	-34%*	-32%*	KCNQ2 patch conf=i
O=C(CN(Cc1ccco1)C(=O)Cn1nnc(-c2ccc(F)cc2)n1)NC1CCCC1	0.08	i	x	x	x
CCOC(=O)C1C(=O)C=C(c2ccc(C)cc2)CC1c1ccccc1 (stereo not given)	-7.2	-7.2*	-26%*	i	i	KCNQ2 patch conf=i
Cc1ccc(S(=O)(=O)N(CC(=O)NCCC2=CCCCC2)Cc2ccccc2)cc1	-11	-11*	-30%*	i	i	KCNQ2 patch conf=i
COC(=O)Cc1c[nH]c2cccc(OCC(O)CN(Cc3ccc([N+](=O)[O-])cc3)C(C)(C)C)c12 (stereo not given)	-8.5	-8.5*	-20%*	i	i	KCNQ2 patch conf=+
CCc1ccc(-c2cn3c(n2)SCC3)cc1	x	i	x	x	x
O=C(O)C1(P(=O)(c2ccc(Cl)cc2)c2ccc(Cl)cc2)CC1	0.44	i	x	x	x
COc1ccc(/C=N/NC(=O)c2cccnc2)cc1O	-7.2	-7.2*	i	i	i
